Among the data in PubChem BioAssay (EPA / NIEHS) are outcome and AC50 values, retold here.

For orientation: AC50 means the midpoint of the concentration-response curve, whichever way the signal moves.

Each structure is given as a SMILES string. Results filed as inconclusive are left out. The source made the active and inactive calls. The calls were made as follows: active = hit-call score of the fitted dose curve at least 0.9, where 1 is the maximum; inconclusive = response in the unintended direction; inactive = score below 0.9.

Assay [1] concerns the target human Matrix Metalloproteinase-9 (MMP9), MMP9 (gene 4318) (UniProt P14780). As to the kind of experiment: NVS_ENZ_hMMP9: NovaScreen (NVS) Enzymatic Assay for human Matrix Metalloproteinase-9 (MMP9) (AID 2283190).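 Also: cell-free recombinant MMP9 protease activity read by fluorescent substrate signal; active means inhibition seen as loss of fluorescence signal versus DMSO.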 An outline of the steps: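 Screening concentration 25 uM, duplicate wells, then dose series for confirmation. Cell-free enzymatic reaction measured by fluorescence intensity 1 h post-dosing; decreased signal versus DMSO taken as activity.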

Assay [2] concerns the target Serine/threonine-protein phosphatase PP1-alpha catalytic subunit (Homo sapiens) (UniProt P62136). As to the kind of experiment: NVS_ENZ_hPPP1CA: NovaScreen (NVS) Enzymatic Assay for human Protein Phosphatase 1 Aatalytic subunit Alpha (PPP1CA) (AID 2283200). In short, it runs like this: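 Chemicals were first screened in duplicate at 25 uM, and those passing threshold (e.g. 30% inhibition) were run as concentration series to 50 uM. Cell-free recombinant protein, 1.33 h read, fluorescent substrate/product mobility-shift detection, normalised to DMSO.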

Assay [3] concerns the target cAMP-dependent protein kinase catalytic subunit alpha (Homo sapiens) (UniProt P17612). Briefly: NVS_ENZ_hPKA: NovaScreen (NVS) Enzymatic Assay for human Protein Kinase A (PKA) (AID 2283192). An outline of the steps:
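Cell-free kinase activity read by fluorescence after mobility-shift separation of substrate and product, 1 h post-dosing. Single-concentration duplicate screen (25 uM) preceded singleton concentration series (top 50 uM); loss of signal versus DMSO.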

The target in assay [4] is human Phosphodiesterase 5 (PDE5), PDE5A (gene 8654) (UniProt O76074). Briefly: NVS_ENZ_hPDE5: NovaScreen (NVS) Enzymatic Assay for human Phosphodiesterase 5 (PDE5) (AID 2283194). In short, it runs like this:
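Screening began in duplicate at 25 uM, with actives taken into concentration-response. Enzyme activity of recombinant PDE5 toward its substrate was measured at 1 h by fluorescence mobility-shift detection, relative to DMSO controls.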

The target in assay [5] is human Protein Tyrosine Phosphatase Non-receptor Type 1 (PTPN1), PTPN1 (gene 5770) (UniProt P18031). As to the kind of experiment: NVS_ENZ_hPTPN1: NovaScreen (NVS) Enzymatic Assay for human Protein Tyrosine Phosphatase Non-receptor Type 1 (PTPN1) (AID 2283201). An outline of the steps:
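Chemicals were first tested in duplicate at 25 uM, and those passing threshold went on to singleton concentration series topping at 50 uM. Recombinant enzyme, specific substrate, product separated by mobility shift, fluorescence read at 1.33 h; activity loss relative to DMSO.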

For assay [6], the target named is human Matrix Metalloproteinase-2 (MMP2), MMP2 (gene 4313) (UniProt P08253). As to the kind of experiment: NVS_ENZ_hMMP2: NovaScreen (NVS) Enzymatic Assay for human Matrix Metalloproteinase-2 (MMP2) (AID 2283184). In short, it runs like this:
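Compounds first screened in duplicate at a single 25 uM, with actives followed up in concentration series. Recombinant human MMP2 cleaves a fluorogenic substrate; fluorescence taken at 1 h, inhibition fitted relative to DMSO.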

In assay [7] the target is human Phosphodiesterase 4A1 (PDE4A1), PDE4A (gene 5141) (UniProt P27815). Briefly: NVS_ENZ_hPDE4A1: NovaScreen (NVS) Enzymatic Assay for human Phosphodiesterase 4A1 (PDE4A1) (AID 2283191). An outline of the steps:
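Fluorescent substrate turnover by recombinant PDE4A1 read after 1 h by mobility-shift separation. Primary duplicate screen at 25 uM; hits retested in concentration series with a 50 uM maximum, relative to DMSO.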

The target in assay [8] is human Phosphodiesterase 10 (PDE10), PDE10A (gene 10846) (UniProt Q9Y233). Briefly: NVS_ENZ_hPDE10: NovaScreen (NVS) Enzymatic Assay for human Phosphodiesterase 10 (PDE10) (AID 2283195). An outline of the steps: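 Readout is fluorescence intensity following electrophoretic mobility-shift separation, 1 h after dosing of isolated PDE10A protein. Hits meeting a preset threshold at 25 uM went to concentration series (max 50 uM), analysed relative to DMSO.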

In assay [9] the target is human Protein Phosphatase, Mg2+/Mn2+ Dependent 1A (PPM1A), PPM1A (gene 5494) (UniProt P35813). As to the kind of experiment: NVS_ENZ_hPPM1A: NovaScreen (NVS) Enzymatic Assay for human Protein Phosphatase, Mg2+/Mn2+ Dependent 1A (PPM1A) (AID 2283198). An outline of the steps:
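Primary screen in duplicate at 25 uM, with actives then titrated to a maximum of 50 uM. Recombinant PPM1A dephosphorylation of fluorescent substrate measured at 1 h, with substrate and product separated by mobility shift; inhibition fitted against DMSO.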

In assay [10] the target is Tyrosine-protein phosphatase non-receptor type 11 (Homo sapiens) (UniProt Q06124). As to the kind of experiment: NVS_ENZ_hPTPN11: NovaScreen (NVS) Enzymatic Assay for human Protein Tyrosine Phosphatase Non-receptor Type 11 (PTPN11) (AID 2283202). In short, it runs like this:
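Compounds first tested in duplicate at 25 uM; those reaching ~30% inhibition rerun in singleton concentration-response, top 50 uM. Phosphatase activity measured after 0.5 h by fluorescence with mobility-shift separation, relative to DMSO.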

Assay [11] deals with human Matrix Metalloproteinase-3 (MMP3), MMP3 (gene 4314) (UniProt P08254). Briefly: NVS_ENZ_hMMP3: NovaScreen (NVS) Enzymatic Assay for human Matrix Metalloproteinase-3 (MMP3) (AID 2283185). An outline of the steps: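 Fluorescent substrate turnover by recombinant MMP3 read after 1 h, signal loss scored against DMSO. Compounds first run in duplicate at 25 uM single dose, then actives confirmed by concentration series.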
Sequence of human Matrix Metalloproteinase-3 (MMP3), MMP3 (gene 4314) (P08254 whole entry, looked up): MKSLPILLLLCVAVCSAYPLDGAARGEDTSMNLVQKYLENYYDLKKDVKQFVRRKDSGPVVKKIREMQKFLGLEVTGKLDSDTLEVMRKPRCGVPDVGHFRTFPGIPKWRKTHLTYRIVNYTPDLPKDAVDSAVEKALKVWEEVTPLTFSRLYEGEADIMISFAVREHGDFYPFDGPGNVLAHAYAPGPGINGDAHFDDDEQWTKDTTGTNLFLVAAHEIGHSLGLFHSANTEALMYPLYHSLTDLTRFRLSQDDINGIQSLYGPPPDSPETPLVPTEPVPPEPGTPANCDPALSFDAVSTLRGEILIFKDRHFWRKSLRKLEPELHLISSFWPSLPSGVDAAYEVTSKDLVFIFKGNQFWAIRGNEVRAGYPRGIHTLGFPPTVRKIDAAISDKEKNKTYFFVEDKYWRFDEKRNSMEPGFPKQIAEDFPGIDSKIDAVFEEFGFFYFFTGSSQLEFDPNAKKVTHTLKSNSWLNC

Sequence of human Phosphodiesterase 4A1 (PDE4A1), PDE4A (gene 5141) (P27815 whole entry, looked up): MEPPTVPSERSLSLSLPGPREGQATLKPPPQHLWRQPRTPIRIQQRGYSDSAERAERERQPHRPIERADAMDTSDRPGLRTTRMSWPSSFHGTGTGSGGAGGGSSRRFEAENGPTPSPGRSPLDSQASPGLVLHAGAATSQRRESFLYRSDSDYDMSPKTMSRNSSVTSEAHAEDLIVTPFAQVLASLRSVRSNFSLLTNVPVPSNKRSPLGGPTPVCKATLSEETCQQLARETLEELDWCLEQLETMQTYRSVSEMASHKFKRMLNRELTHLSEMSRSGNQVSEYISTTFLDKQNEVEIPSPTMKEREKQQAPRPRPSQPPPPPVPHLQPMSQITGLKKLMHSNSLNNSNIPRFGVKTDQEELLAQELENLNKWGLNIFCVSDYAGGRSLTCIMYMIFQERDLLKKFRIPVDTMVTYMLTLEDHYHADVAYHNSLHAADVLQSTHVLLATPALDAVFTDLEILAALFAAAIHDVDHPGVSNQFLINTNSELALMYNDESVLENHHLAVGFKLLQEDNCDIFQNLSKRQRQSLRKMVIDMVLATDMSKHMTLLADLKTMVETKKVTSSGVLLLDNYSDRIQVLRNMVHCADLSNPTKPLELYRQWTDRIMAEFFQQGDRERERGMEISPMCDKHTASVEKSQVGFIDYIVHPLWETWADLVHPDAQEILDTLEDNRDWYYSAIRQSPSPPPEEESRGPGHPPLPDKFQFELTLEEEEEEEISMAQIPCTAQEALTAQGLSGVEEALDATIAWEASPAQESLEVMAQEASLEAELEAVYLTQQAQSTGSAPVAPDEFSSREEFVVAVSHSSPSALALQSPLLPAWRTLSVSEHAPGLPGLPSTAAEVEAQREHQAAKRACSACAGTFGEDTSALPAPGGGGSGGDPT
Sequence of human Matrix Metalloproteinase-2 (MMP2), MMP2 (gene 4313) (P08253 whole entry, looked up): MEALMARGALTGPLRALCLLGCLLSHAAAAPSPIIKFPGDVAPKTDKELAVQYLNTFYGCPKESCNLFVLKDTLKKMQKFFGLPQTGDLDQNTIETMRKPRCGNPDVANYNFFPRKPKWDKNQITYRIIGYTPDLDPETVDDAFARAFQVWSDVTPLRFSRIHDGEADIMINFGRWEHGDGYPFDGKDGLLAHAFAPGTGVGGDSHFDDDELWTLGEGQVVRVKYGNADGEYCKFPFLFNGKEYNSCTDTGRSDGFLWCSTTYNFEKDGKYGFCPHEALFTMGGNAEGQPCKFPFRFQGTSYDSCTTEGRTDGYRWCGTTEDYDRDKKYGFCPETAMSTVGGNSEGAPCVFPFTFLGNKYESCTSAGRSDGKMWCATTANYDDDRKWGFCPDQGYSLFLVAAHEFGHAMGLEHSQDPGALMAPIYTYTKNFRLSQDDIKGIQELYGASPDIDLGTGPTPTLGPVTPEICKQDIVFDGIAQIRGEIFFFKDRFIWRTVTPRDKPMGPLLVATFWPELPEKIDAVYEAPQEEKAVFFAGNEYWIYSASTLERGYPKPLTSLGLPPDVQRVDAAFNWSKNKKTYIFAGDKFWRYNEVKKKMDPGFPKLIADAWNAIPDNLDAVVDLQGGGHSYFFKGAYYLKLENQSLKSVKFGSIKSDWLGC
Sequence of human Matrix Metalloproteinase-9 (MMP9), MMP9 (gene 4318) (P14780 whole entry, looked up): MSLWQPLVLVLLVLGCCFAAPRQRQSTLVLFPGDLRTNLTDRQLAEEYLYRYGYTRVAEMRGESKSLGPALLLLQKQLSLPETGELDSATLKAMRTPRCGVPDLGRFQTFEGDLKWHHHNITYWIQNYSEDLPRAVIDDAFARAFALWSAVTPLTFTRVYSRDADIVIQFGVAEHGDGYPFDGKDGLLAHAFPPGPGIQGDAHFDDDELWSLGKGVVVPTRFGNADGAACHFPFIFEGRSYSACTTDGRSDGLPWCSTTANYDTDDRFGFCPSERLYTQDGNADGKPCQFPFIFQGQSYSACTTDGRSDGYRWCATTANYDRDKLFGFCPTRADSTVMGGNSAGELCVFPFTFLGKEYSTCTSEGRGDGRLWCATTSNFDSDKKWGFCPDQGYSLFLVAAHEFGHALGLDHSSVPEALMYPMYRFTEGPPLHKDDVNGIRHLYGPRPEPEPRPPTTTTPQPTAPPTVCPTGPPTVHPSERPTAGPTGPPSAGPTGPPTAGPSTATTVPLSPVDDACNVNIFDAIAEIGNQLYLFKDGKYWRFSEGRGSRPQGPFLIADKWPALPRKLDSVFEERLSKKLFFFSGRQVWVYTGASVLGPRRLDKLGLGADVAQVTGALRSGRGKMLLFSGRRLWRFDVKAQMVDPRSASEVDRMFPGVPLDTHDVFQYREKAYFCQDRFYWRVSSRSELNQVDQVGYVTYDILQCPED
Sequence of human Protein Phosphatase, Mg2+/Mn2+ Dependent 1A (PPM1A), PPM1A (gene 5494) (P35813 whole entry, looked up): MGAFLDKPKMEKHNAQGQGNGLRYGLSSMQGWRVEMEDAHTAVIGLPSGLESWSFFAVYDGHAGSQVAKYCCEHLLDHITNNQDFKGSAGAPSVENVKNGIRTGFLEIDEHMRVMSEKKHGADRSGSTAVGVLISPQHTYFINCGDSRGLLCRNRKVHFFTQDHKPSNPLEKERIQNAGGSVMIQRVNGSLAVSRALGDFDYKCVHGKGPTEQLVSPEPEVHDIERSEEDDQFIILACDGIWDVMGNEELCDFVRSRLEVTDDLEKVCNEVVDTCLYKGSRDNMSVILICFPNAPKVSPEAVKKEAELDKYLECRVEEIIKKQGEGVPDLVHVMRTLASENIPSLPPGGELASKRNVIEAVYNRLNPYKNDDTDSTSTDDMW
Sequence of human Protein Tyrosine Phosphatase Non-receptor Type 1 (PTPN1), PTPN1 (gene 5770) (P18031 whole entry, looked up): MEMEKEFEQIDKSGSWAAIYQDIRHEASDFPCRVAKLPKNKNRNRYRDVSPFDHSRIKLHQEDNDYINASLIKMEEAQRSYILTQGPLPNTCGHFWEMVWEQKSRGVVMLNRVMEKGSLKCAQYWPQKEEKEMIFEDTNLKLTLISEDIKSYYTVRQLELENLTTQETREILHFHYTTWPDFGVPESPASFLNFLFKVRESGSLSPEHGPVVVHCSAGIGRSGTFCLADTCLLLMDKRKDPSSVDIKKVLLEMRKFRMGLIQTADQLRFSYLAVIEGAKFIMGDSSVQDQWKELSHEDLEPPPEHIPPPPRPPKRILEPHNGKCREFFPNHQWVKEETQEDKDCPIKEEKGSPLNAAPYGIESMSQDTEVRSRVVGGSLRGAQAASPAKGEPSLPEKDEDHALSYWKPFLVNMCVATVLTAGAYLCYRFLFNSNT
Sequence of human Phosphodiesterase 10 (PDE10), PDE10A (gene 10846) (Q9Y233 whole entry, looked up): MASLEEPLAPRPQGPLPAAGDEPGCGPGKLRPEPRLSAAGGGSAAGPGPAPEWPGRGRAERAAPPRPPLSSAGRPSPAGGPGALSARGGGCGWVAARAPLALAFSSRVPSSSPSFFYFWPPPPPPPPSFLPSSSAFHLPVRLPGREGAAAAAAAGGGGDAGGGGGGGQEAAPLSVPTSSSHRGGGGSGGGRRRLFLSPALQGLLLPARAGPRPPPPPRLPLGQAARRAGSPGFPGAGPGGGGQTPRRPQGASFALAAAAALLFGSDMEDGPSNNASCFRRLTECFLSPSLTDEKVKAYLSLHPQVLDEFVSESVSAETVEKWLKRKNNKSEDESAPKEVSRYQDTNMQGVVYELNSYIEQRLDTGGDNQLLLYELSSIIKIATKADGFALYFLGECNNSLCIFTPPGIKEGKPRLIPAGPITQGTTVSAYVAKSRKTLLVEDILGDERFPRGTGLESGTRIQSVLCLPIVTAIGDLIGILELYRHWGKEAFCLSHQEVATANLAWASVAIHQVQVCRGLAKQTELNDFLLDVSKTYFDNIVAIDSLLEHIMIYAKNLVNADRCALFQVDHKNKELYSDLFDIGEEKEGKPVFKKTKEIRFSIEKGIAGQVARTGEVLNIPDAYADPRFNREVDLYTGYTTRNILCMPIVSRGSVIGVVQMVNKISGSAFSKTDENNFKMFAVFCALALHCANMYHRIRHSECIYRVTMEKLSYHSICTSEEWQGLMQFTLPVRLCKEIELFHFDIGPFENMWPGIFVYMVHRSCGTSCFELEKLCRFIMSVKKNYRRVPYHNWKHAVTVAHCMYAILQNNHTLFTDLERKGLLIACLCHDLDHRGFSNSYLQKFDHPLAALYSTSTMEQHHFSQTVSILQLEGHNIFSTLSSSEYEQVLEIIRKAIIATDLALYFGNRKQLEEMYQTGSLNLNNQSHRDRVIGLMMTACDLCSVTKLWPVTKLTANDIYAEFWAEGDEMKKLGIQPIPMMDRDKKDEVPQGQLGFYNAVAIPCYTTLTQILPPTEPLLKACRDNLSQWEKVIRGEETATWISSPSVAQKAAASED
Sequence of Serine/threonine-protein phosphatase PP1-alpha catalytic subunit (Homo sapiens) (P62136 whole entry, looked up): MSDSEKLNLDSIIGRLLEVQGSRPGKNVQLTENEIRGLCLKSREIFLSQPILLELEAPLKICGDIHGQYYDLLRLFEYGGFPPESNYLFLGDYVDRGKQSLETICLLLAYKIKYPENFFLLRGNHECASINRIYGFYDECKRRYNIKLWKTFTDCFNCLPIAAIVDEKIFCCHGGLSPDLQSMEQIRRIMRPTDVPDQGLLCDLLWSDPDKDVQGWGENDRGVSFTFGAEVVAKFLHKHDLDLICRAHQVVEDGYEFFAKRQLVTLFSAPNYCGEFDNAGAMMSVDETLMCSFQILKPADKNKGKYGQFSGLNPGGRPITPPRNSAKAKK

In the case of `Fc1ccccc1[C@@H](F)COC1CCC(Nc2ncnc3[nH]ncc23)CC1` (some centres undefined), the call in assay [1] was inactive.
Take `O=c1n(CC2CO2)c(=O)n(CC2CO2)c(=O)n1CC1CO1` (centres undefined): in [2], the compound was called inactive.
For the compound `CN(C)c1ccc(N=NS(=O)(=O)O)cc1`, the call in assay [3], in assay [4] and in [5] was inactive.
Turning to `COC(=O)CC(=O)OC`, in [6], the AC50 was 7.18 µM (active). For the same compound, the compound was called inactive in assay [1] and in assay [7].
On to `CC(C)=CCCC(C)CCO` (centres undefined), for which, in assay [4], the call was inactive.
Regarding `Cn1c(=O)c2c(ncn2C)n(C)c1=O`, the AC50 in [7] and in assay [8] was 25 µM (active) each time. For the same compound, the compound was classed as inactive in assay [4].
Turning to `CC1(C)C(=O)N(Br)C(=O)N1Br`, the compound was called inactive in [7].
Take `CCCCC(CC)COC(=O)c1ccc(C(=O)OCC(CC)CCCC)cc1` (centres undefined): the result in assay [6] and in [1] was inactive.
For `COc1ccc(-n2nc(C(F)F)cc2-c2ccc(S(C)=O)cc2)cc1` (centres undefined), the AC50 was 0.00229 µM (active) in assay [7] and 12.9 µM (active) in assay [4].
With `CC(=O)c1ccc2c(c1)[C@H](NC(=O)c1ccc(F)cc1)[C@@H](O)C(C)(C)O2`, the compound was classed as inactive in assay [3] and in [4].
On to `O=c1[nH]c2ccc(S(=O)CCN3CCC(Cc4ccc(F)cc4)CC3)cc2o1` (centres undefined), for which the call in assay [9] was inactive.
As to `COc1cccc(-c2ccc(/C=C\CN3CCCCCC3)cc2Cl)c1`, in assay [7], the outcome was inactive. The AC50 in assay [8] is 22.6 µM (active).
As to `Cc1ccc(C)c(O)c1`, the outcome in assay [9] was inactive.
`O=C(CCCCCCCCc1cccnc1)N1CCC(C=C(c2ccccc2)c2ccccc2)CC1`: the result in assay [10] was inactive.
Consider `CCCCCCCCCCCCc1ccccc1`, for which the outcome in assay [5] was inactive.
With `CCc1cc(SCc2sc(-c3ccc(C(F)(F)F)cc3)nc2CN2CCN(c3ccc(OC)cc3)CC2)ccc1OCC(=O)O`, the figures for the half-maximal activity concentration (AC50) in assay [6] and in [1] were 19.8 µM (active) and 8.8 µM (active), respectively. In [11], the compound was called inactive.
On to `CC(C)(O)c1coc(S(=O)(=O)NC(=O)Nc2c3c(cc4c2CCC4)CCC3)c1`, for which the result in [9] was inactive.
